# According to PubChem BioAssay (NCATS):
# Records with an inconclusive call do not appear. Entries that show only a call come without a potency. Active and inactive are the calls of the source. The call rests on the fitted dose curve; in most records, active means well fitted inhibition curve with a large enough effect; inconclusive means small, poorly fitted or top-dose-only effect; inactive means no such curve, though single readings can be large or run the other way.
# Target: Cytochrome P450 3A7 (Homo sapiens) (UniProt P24462)
# Assay: Cytochrome P450 family 3 subfamily A member 7 (CYP3A7) small molecule antagonists: luciferase biochemical qHTS assay (AID 1963596); further: nearly all actives have a fitted effect of over 40% in size
# Settings: P450-Glo CYP3A7 enzyme luminescence, 1 h; series mostly up to 57.4 µM
# How it was run: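 Luminescence from luciferin released by CYP3A7 from a proluciferin substrate, read 20 min after detection reagent. Compound and enzyme-substrate mix sat 10 min before NADPH regeneration solution; reaction ran 1 h at room temperature.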
# Potency means the concentration at half of the fitted maximal effect.
# Cytochrome P450 3A7 (Homo sapiens), sequence (P24462 whole entry, looked up): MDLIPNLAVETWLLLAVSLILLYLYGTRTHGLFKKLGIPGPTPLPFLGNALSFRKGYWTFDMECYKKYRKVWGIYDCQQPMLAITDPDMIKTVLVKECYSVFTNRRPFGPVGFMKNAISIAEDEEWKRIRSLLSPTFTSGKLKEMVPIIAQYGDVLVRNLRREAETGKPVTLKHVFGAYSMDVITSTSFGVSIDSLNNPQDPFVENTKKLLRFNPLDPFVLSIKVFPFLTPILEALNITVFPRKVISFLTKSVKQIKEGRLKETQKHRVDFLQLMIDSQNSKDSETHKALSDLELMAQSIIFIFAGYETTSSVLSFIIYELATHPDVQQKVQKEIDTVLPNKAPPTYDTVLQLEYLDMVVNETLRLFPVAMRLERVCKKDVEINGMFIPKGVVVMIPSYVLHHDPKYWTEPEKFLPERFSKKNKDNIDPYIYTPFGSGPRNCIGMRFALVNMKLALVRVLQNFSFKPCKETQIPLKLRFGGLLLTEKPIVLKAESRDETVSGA
row,Structure (SMILES),Potency
1,COc1ccc(-n2[nH]c3c(cnc4ccccc43)c2=O)cc1,inactive
2,O=P(O)(O)OC(CO)CO,inactive
3,C/C=C/C=C/C(=O)O,inactive
4,CCc1ccc(CN(Cc2ccco2)C(=O)COc2ccccc2Cl)cc1,inactive
5,CC1(C)Oc2ncnc(N)c2N=C1c1ccc(C23CCC(CC(=O)O)(CC2)CC3)cc1,inactive
6,CNC1CCN(C(Cc2cccc(-c3ccncc3)c2)C(=O)c2sc3c(F)ccc(F)c3c2Cl)CC1 (centres undefined),2.39 µM (active)
7,CCOc1ccc(NC(=O)Cn2cc(C(=O)c3cccs3)c3ccccc32)cc1,inactive
8,COC(=O)[C@H](Cc1cccc(C(=N)N)c1)[C@@H](C)NC(=O)c1ccc(-c2cc[n+]([O-])cc2)cc1,inactive
9,C=CCCCCCCCCC(=O)OC,inactive
10,CC1(O)CCC(C(C)(C)O)CC1 (centres undefined),inactive
11,COc1cccc(-n2nc(C(=O)O)cc2-c2ccc(C3CCCCC3)c(Cl)c2)c1,inactive
12,COc1ccc(NC(=O)c2ccc(C(=N)N(C)C)cc2)c(C(=O)Nc2ccc(Cl)cn2)c1,inactive
13,COc1ccc(NC(=O)c2ccc(-c3ccc(C(N)=O)cc3C)cc2)cc1N1CCN(C)CC1,inactive
14,NS(=O)(=O)c1ccc(NC(=O)Nc2ccc(F)cc2)cc1,inactive
15,COc1ccccc1C(=O)Nc1cccc(NC(=O)c2cccc(C)c2)c1,inactive
16,CCCCCCCC(=O)O,inactive
17,Cc1ccc(C2=Nc3ccccc3N(CC(=O)Nc3ccccc3F)C(=O)C2)cc1C,inactive
18,Cc1ccnn1-c1ccc(C(=O)N2CCN(S(=O)(=O)c3ccc(Cl)c(C(F)(F)F)c3)CC2)cc1,inactive
19,CCC[C@H](N[C@@H](C)C(=O)N1[C@H](C(=O)O)C[C@@H]2CCCC[C@@H]21)C(=O)OCC,inactive
20,O=C(NCC(O)CO)c1ccncc1Nc1ccc(I)cc1F (centres undefined),inactive

row,Structure (SMILES),Potency
1,Nc1ncnc2c1ncn2[C@H]1O[C@@H](C(=O)N2CCN(CC(=O)Nc3cccc4c3CNC4=O)CC2)[C@H](O)[C@@H]1O,inactive
2,NC(=O)OCC(O)COc1ccc(Cl)cc1 (centres undefined),inactive
3,COc1ccc(C(=O)NC(c2ccccc2Cl)c2cc(Cl)c3cccnc3c2O)cc1 (centres undefined),inactive
4,C=Cc1ccccc1,inactive
5,CCC(Cc1c(I)cc(I)c(O)c1I)C(=O)O (centres undefined),16.9 µM (active)
6,Cn1c(=O)c2c(nc(CN3CCN(C(=O)C4CC4)CC3)n2Cc2cccc(F)c2)n(C)c1=O,inactive
7,COc1ccc(OC)c(-c2ccc(NC(=O)c3ccncc3F)cc2)c1,inactive
8,CN1CC2CN(c3ccc4oc5ccccc5c(=O)c4c3)CC2C1 (centres undefined),inactive
9,CC(C)Nc1nc(Nc2ccccc2)nc(-c2ccccc2)n1,inactive
10,CN[C@@H]1[C@@H](O)[C@@H](O[C@@H]2[C@@H](O)[C@H](O[C@H]3O[C@H]([C@@H](C)NC)CC[C@H]3N)[C@@H](N)C[C@H]2N)OC[C@]1(C)O,inactive
11,CCOC(=O)C(CCc1ccccc1)NC1CCCN2CCCC(C(=O)O)N2C1=O (centres undefined),inactive
12,CC1=CC(O)=NS(=O)(=O)O1,inactive
13,CCC(CC)Nc1nc(C)c(-c2ccc(OC(F)(F)F)cc2OC)nc1OC,inactive
14,O=C(O)[C@@H]1CCCN1,inactive
15,O=S(O)CO,inactive
16,CC1(C#N)CCN(c2c(C(=O)N3CCC(C(=O)C4CC4)CC3)cnc3ccc(F)cc23)CC1,inactive
17,O=C(CSc1nc(-c2ccc(F)cc2)nc2c1Cc1ccccc1O2)Nc1cccc(C(=O)O)c1,inactive
18,COC(=O)c1ccc(C2C=C(c3ccc(Cl)cc3)Nc3nc4ccccc4n32)cc1 (centres undefined),inactive
19,CCCCCCCCCCCCCCCCCC[N+](C)(C)CCC[Si](OC)(OC)OC,inactive
